# Data from PMC8384837, “Expanding the binding specificity for RNA recognition by a PUF domain”.
# Target: PUM1 PUF domain R1-RVS (Homo sapiens, UniProt Q14671 828-1176, S863R;R864V;Q867S)
# Test: yeast three-hybrid, YBZ-1, SC-Leu-His + 0.5 mM 3-AT, 4 days
# Conditions: tags: N-Gal4 AD-HA kept; label: inside an RPR1-promoter hybrid RNA with tandem MS2 sites; ssRNA
# Summary of the method: (§1)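 The interaction score is the log change in variant frequency from input to selection. Scores were computed in log2 with a pseudocount of 1 for absent variants, using Illumina sequencing of PCR-amplified repeat regions. The input came from four days on SC-Leu and the selection from four days on SC-Leu-His + 0.5 mM 3-AT. The cells were strain YBZ-1 (LexA–MS2 coat fusion, HIS3 reporter) co-expressing Pumilio-1 PUF domain libraries and matching RNA elements from a centromeric plasmid.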
row,Sequence,binding signal
1,GGCUAGAACUAGUGGAUCCCCCGGCGCCCGGCGGCUCGAGCCCGGGUAAGUGUAAAUUGUCUGCAUGCCGCCGGGCGCCAUGCCUGCAGGUCGACUCUAGAAAACAUG,3.69 log2 enrichment (interaction score)
2,GGCUAGAACUAGUGGAUCCCCCGGCGCCCGGCGGCUCGAGCCCGGGUAAGUGUAAAUCGUCUGCAUGCCGCCGGGCGCCAUGCCUGCAGGUCGACUCUAGAAAACAUG,4.31 log2 enrichment (interaction score)
3,GGCUAGAACUAGUGGAUCCCCCGGCGCCCGGCGGCUCGAGCCCGGGUAAGUGUAAAUGGUCUGCAUGCCGCCGGGCGCCAUGCCUGCAGGUCGACUCUAGAAAACAUG,1.89 log2 enrichment (interaction score)

# Target: PUM1 PUF domain R1-RGS (Homo sapiens, UniProt Q14671 828-1176, S863R;R864G;Q867S)
# Test: as above
# Conditions: tags: N-Gal4 AD-HA kept; label: inside an RPR1-promoter hybrid RNA with tandem MS2 sites; ssRNA
# Summary of the method: as §1
row,Sequence,binding signal
1,GGCUAGAACUAGUGGAUCCCCCGGCGCCCGGCGGCUCGAGCCCGGGUAAGUGUAAAUUGUCUGCAUGCCGCCGGGCGCCAUGCCUGCAGGUCGACUCUAGAAAACAUG,2.53 log2 enrichment (interaction score)
2,GGCUAGAACUAGUGGAUCCCCCGGCGCCCGGCGGCUCGAGCCCGGGUAAGUGUAAAUCGUCUGCAUGCCGCCGGGCGCCAUGCCUGCAGGUCGACUCUAGAAAACAUG,2.68 log2 enrichment (interaction score)
3,GGCUAGAACUAGUGGAUCCCCCGGCGCCCGGCGGCUCGAGCCCGGGUAAGUGUAAAUGGUCUGCAUGCCGCCGGGCGCCAUGCCUGCAGGUCGACUCUAGAAAACAUG,0.85 log2 enrichment (interaction score)

# Target: PUM1 PUF domain R5-RHG (Homo sapiens, UniProt Q14671 828-1176, C1007R;R1008H;Q1011G)
# Test: as above
# Conditions: tags: N-Gal4 AD-HA kept; label: inside an RPR1-promoter hybrid RNA with tandem MS2 sites; ssRNA
# Summary of the method: as §1
row,Sequence,binding signal
1,GGCUAGAACUAGUGGAUCCCCCGGCGCCCGGCGGCUCGAGCCCGGGUAAGUGUCAAUAGUCUGCAUGCCGCCGGGCGCCAUGCCUGCAGGUCGACUCUAGAAAACAUG,5.64 log2 enrichment (interaction score)
2,GGCUAGAACUAGUGGAUCCCCCGGCGCCCGGCGGCUCGAGCCCGGGUAAGUGUUAAUAGUCUGCAUGCCGCCGGGCGCCAUGCCUGCAGGUCGACUCUAGAAAACAUG,5.88 log2 enrichment (interaction score)
3,GGCUAGAACUAGUGGAUCCCCCGGCGCCCGGCGGCUCGAGCCCGGGUAAGUGUAAAUAGUCUGCAUGCCGCCGGGCGCCAUGCCUGCAGGUCGACUCUAGAAAACAUG,2.92 log2 enrichment (interaction score)
